Only some compounds are listed: those with a hit (about 3.1% of all), similar ones and a draw of the others.
miR122 inh – blocks miR-122 activity in Huh7 sensor cells; Huh7 miR-122 Renilla luciferase sensor, 48 h; neutral wells = 0, positive control = 100; activation (reporter increase), % at 12.5 µM; actives 0.3% (n = 340,000); AID 602342;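 active = mean replicate activation score at least 90 and every replicate individually at or above 90; inconclusive = only one of the two criteria met; inactive = neither criterion met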;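 note: higher luciferase means less miR-122 activity so hits act as miR-122 inhibitors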
PAX8 inh HTS – inhibitors of PAX8 transcriptional activity in RMG-I cells; RMG-I TPO-luciferase reporter, SteadyGlo, 24 h; actives 1.2% (n = 360,000); AID 652154; inhibition, % at 12.6 µM;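 active = mean replicate inhibition at least 60% with every replicate also reaching 60%; inconclusive = only one of the two criteria is met; inactive = mean below 60% and not all replicates reaching 60%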;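 note: luciferase light reporting Pax8 driven TPO promoter activity; plate controls were median of neutral control wells for no effect and mitoxantrone controls for full effect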
EWS-Fli block – inhibitors of EWS/Fli oncoprotein transcriptional activity; A673 NR0B1-luciferase reporter, viability-normalised; inhibition, % at 12.6 µM; actives 0.67% (n = 350,000);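 active = mean inhibition of at least 50% after viability correction, with every replicate also passing that limit; inconclusive = mean reaches 50% but only one of two replicates passes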;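 note: firefly luciferase signal divided by Alamar Blue viability fluorescence both relative to DMSO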
INS-1E GSIS act – GLuc luminescence reporter in INS-1E cells, primary screen for activators of glucose-dependent secretion of insulin; INS-1E GLuc reporter insulin secretion, 2-3 h; activation, % at 16.6 µM; actives 0.61% (n = 370,000);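 active = lowest replicate activation of at least 40%, so every replicate reaches that level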;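 note: 0% = median of neutral control wells and 100% = median of IBMX positive control wells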
Statin myotox sup – suppression of simvastatin myotoxicity; rescue of ATP level, % at 7.49 µM; actives 0.78% (n = 330,000); C2C12 myotubes + simvastatin, ATP luminescence, 48 h; scaled: DMSO 0, geranylgeraniol control 100;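 active = mean ATP rescue above about 67%, or every replicate alone reaching that limit, limit read from the data, passing the limit was not always enough; inconclusive = no clear call, values can overlap the other calls; inactive = mean under the limit and some replicate under it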;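 note: myotubes were challenged with 10 µM simvastatin during compound exposure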
Env fusion inh – blocks HIV Env-driven cell-cell fusion. HeLa-JRFL Env/CEM21 cell fusion, luciferase. AID 651610. actives 1.1% (n = 360,000). inhibition, % at 12.3 µM;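 active = mean replicate inhibition score of at least 50 and every replicate individually at or above 50; inconclusive = only one of the two criteria met; inactive = mean below 50 and not all replicates reaching 50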;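 note: 0% = plate neutral controls and 100% = maraviroc near 300 nM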
The depositor's hits bear a star; u = inconclusive; x = no result given; ! = a repeat was not active; [ ] = dose if it differs, or a comment.

SMILES	miR122 inh	PAX8 inh HTS	EWS-Fli block	INS-1E GSIS act	Statin myotox sup	Env fusion inh
O=C(Nc1cccc(Cl)c1)Nc1csc([N+](=O)[O-])c1	-21.6	98.8*	19.0	x	-18.4	u
CC(=O)N(C)C[C@@H]1Oc2ccc(N(C)C)cc2CC(=O)N(C)C[C@@H]1C	x	x	x	10.8	x	x
COCC(=O)Nc1ccc2c(c1)C(=O)N(C)[C@H]1CC[C@@H](CC(=O)NCC(F)(F)F)O[C@H]1CO2	57.5[16.7 µM]	-2.2	2.1	1.2	-16.5	x
N#C/C(=C\c1ccc(OCc2ccc(C(=O)O)cc2)cc1)C(=O)N1CCOCC1	x	86.6*	81.0*	-4.4	x	64.6*
C[C@@H]1CN([C@@H](C)CO)C(=O)c2cc(NS(=O)(=O)c3cccs3)ccc2O[C@@H]1CN(C)Cc1ccc(Cl)c(Cl)c1	-5.6[16.7 µM]	45.4	-1.3	-41.4	32.3	4.3[16.7 µM]
O=C(OCc1cccc(C(F)(F)F)c1)c1cc([N+](=O)[O-])ccc1N1CCOCC1	-6.3	8.6	9.8	-16.6	0.9	x
COc1ccc(-c2nc3cc(C)c(Br)c(C)n3c2Cc2ccccc2)cc1OC	3.5	19.3	3.7	10.6	8.6	71.4*
O=C(O)c1ccccc1C(=O)N1CCc2c([nH]c3ccccc23)C1C(F)(F)F (stereo not drawn)	0.9	29.6	16.0	-17.8	x	-2.5
O=C(N/N=C/C=C/c1ccc2c(c1)OCO2)c1ccc([N+](=O)[O-])cc1	2.2	x	x	73.7*	-18.8	-26.8
O=C(N/N=C/c1ccco1)c1ccncc1	2.1	x	x	x	28.9	-40.8
N#Cc1ccsc1NC(=O)CCS(=O)(=O)c1ccccc1	-1.1	64.1*	-4.4	-2.4	-5.2	x
O=S(=O)(c1ccccc1)N1CC[C@@H]2[C@H]1c1cc(C#CC3CCCCC3)ccc1N[C@@H]2CO	x	x	x	-6.7	x	x
COc1ccccc1CN1C[C@@H](C)[C@H](OC)CN(C)C(=O)c2ccc(NC(C)=O)cc2OC[C@@H]1C	-2.0[16.7 µM]	-2.8	0.5	-10.2	-4.4	-15.0[16.7 µM]
C[C@@H]1CCCCO[C@H](CN(C)S(C)(=O)=O)[C@@H](C)CN([C@@H](C)CO)C(=O)c2cc(NC(=O)c3ccccc3)ccc2O1	2.1[16.7 µM]	-19.9	0.7	8.5	-14.0	7.1[16.7 µM]
O=C(Nc1ccccc1F)N[C@H]1CC[C@@H](CCNS(=O)(=O)c2ccccc2)O[C@H]1CO	x	6.5	-0.4	19.3	1.3	0.2[16.7 µM]
Cc1ccc(-n2c(-c3ccccc3)c[nH]c2=S)cc1	x	14.0	-22.8	5.0	x	34.1
CC(C)Nc1ccc(Nc2ccnc3cc4ccccc4cc23)cc1	x	97.5*	35.8	-60.8	x	-82.7
O=[N+]([O-])CC(c1ccc(F)cc1)c1c[nH]c2ccccc12 (stereo not drawn)	79.6	43.0	55.1*	-18.4	-16.0	-27.9
COc1ccc(C(=O)NC(=O)Nc2cc(C)ccn2)cc1	-9.2	x	72.7*	2.0	-84.7	x
O=C(Nc1ccccc1C(=O)NC(Cc1ccccc1)C(=O)NC1CCCCCC1)c1ccccc1 (stereo not drawn)	1.6	x	x	x	118.7*	x
COc1cccc(/C=N/NC(=O)c2ccc(N3CCCC3=O)cc2)c1	0.6	96.3*	18.0	-1.1	3.9	-96.5
COc1cc2ccc(CC(=O)O)cc2cc1OC	x	-3.0	-9.0	77.2*	x	-32.1
Cc1cccc(Nc2nc(N)nc(CCl)n2)c1C	-22.0	124.6*	u	x	x	23.3
COc1ccc(CCC(C)NCCc2ccc(Cl)cc2Cl)cc1 (stereo not drawn)	7.8	48.0	32.4	-9.6	0.1	55.4*
C=CCn1c(O)c(N=NC(=S)Nc2ccc(OC)cc2)c2ccccc21	3.9	33.2	x	-9.8	-35.4	36.9*
SMILES	miR122 inh	PAX8 inh HTS	EWS-Fli block	INS-1E GSIS act	Statin myotox sup	Env fusion inh
Cc1noc(C)c1NC(=O)Nc1cccc2c1O[C@@H](CN(C)C(=O)NC(C)C)[C@@H](C)CN([C@@H](C)CO)C2=O	5.2[16.7 µM]	-38.8	-10.7	1.4	-14.6	-7.0[16.7 µM]
CCCC#Cc1ccc2c(c1)O[C@H](CN(C)S(=O)(=O)c1cccc(OC)c1)[C@@H](C)CN([C@@H](C)CO)S2(=O)=O	31.4[16.7 µM]	-22.2	-10.6	-18.1	-9.0	-12.4[16.7 µM]
CN1C=C/C(=C\c2cc[n+](C)c3ccccc23)c2ccccc21	-0.4	97.3*	73.6*	3.5	-106.6	45.5
CCCNC(=O)C[C@H]1CC[C@@H]2[C@H](COC[C@H](O)CN2C(=O)CC)O1	0.6[16.7 µM]	x	x	-0.4	-7.6	x
CCn1nc(NC(=O)c2ccco2)c2cc3cc(C)ccc3nc21	x	-10.9	-13.8	9.8	x	-4.4
CCc1ccc(-c2nc(CSCC(=O)NCc3ccco3)c(C)o2)cc1	x	64.4*	83.6*	-16.4	x	9.3
CCCNC(=O)N1CC(=O)N2[C@@H](CO)[C@H](c3ccc(C#Cc4cccc(F)c4)cc3)[C@@H]2C1	x	-15.9	-9.4	-6.9	x	x
Cc1noc(C)c1NC(=O)N[C@H]1C=C[C@H](CC(=O)N2CCN(C)CC2)O[C@@H]1CO	x	7.6	-1.8	-7.9	-5.4	1.8[16.7 µM]
O=S(=O)(NCC[C@@H]1CC[C@@H](NS(=O)(=O)c2ccccc2Cl)[C@H](CO)O1)c1ccc(Cl)cc1	x	9.9	-6.6	-21.6	10.0	57.5*[16.7 µM]
CC(=O)[C@@H]1[C@@H](C(=O)c2ccccc2)[C@]2(C(=O)Nc3ccccc32)[C@H]2C=Cc3cc(F)ccc3N12	x	15.4	-4.3	-2.9	x	15.0
CCCC(=O)Nc1ccc2c(c1)OC[C@@H](C)N(C(=O)CN(C)C)C[C@@H](C)[C@H](OC)CN(C)C2=O	x	-12.5	4.6	0.9	4.3	12.4[16.7 µM]
Cc1cc(C)c2c(c1)N[C@H](c1cccs1)[C@@H]1CCO[C@H]21	-1.1	15.7	1.8	x	-11.4	-1.6
Cc1noc(C)c1S(=O)(=O)N(C)C[C@H]1Oc2c(NC(=O)C3CCOCC3)cccc2C(=O)N([C@H](C)CO)C[C@H]1C	4.3[16.7 µM]	-6.3	7.3	17.9	-19.7	-5.6[16.7 µM]
CN1C(=O)c2cc(NC(=O)c3ccccc3)ccc2OC[C@H]2O[C@@H](CC(=O)NC3CCCC3)CC[C@H]21	3.3[16.7 µM]	-15.9	-10.9	-8.9	41.2	x
